Measurements published in PubChem BioAssay (NCATS).
Inconclusive results are not listed. Activity calls are given as the source filed them. Unless noted, calls come from the whole dose curve; as a rule, active = well fitted curve in the direction sought with a large enough effect; inconclusive = small, poorly fitted or top-dose-only effect, or another doubt; inactive = no such curve, though single readings can be large; an effect the other way counts as inactive or inconclusive.

Legend:
[1] = Cell Viability - Hek293 (AID 427;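 active = compounds whose dose-response curve shows a full or clear partial loss of cell viability, called from curve shape rather than a numeric limit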;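 note: potency is the fitted concentration of half-maximal effect; cells exposed to compound for 40 hours at 37 °C before reading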); conditions: qHTS
In short: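 Luminescent ATP read-out (CellTiter-Glo, 20 min RT) after 40 hr compound exposure at 37 °C in complete medium. Signal normalized to DMSO (basal) and 100 uM tamoxifen (100% inhibition); concentration-response fitted with the standard Hill equation to give AC50.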

[2] = Cell Viability - HepG2 (AID 433; calls by dose curve;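 note: potency is the fitted concentration of half-maximal effect; potency for ATP loss meaning cytotoxicity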); conditions: qHTS
In short: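 HepG2 cells, 1500 per well, treated 40 hr at 37 °C in complete medium; viability from intracellular ATP by CellTiter-Glo luminescence. Normalized to DMSO and 100 uM tamoxifen; AC50 from Hill fit of qHTS concentration-response.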

[3] = Cell Viability - N2a (AID 540); conditions: N2a mouse neuroblastoma cell viability; activity change, negative = cytotoxicity: at 92.2 µM (top of the series); note: nearly all actives have a fitted effect of over 45% in size; note: potency is the fitted concentration of half-maximal effect;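 for activity change, negative = cytotoxicity: plate controls were DMSO alone for no effect and tamoxifen control for full effect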
In short: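 Luminescent ATP signal (CellTiter-Glo, 20 min at room temperature) served as the viability read-out after N2a cells were treated with compounds for 40 hours at 37 °C. Concentration-response data were fitted to the Hill equation for AC50.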

[4] = Cell Viability - NIH 3T3 (AID 541); conditions: NIH 3T3 cell viability, qHTS; activity change, negative = cytotoxicity: at 92.2 µM (top of the series); note: nearly all actives have a fitted effect of over 25% in size; note: potency is the fitted concentration of half-maximal effect;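 for activity change, negative = cytotoxicity: plate controls were DMSO alone for no effect and tamoxifen positive control for full effect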
In short: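 Luminescent ATP signal (CellTiter-Glo) served as the viability read-out after NIH 3T3 cells were exposed to compounds over a concentration range for 40 hr at 37 °C. Hill-equation modelling of concentration-response data gave AC50.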

[5] = Cellular Toxicity (caspase-3) HepG2 (AID 654); conditions: HepG2 caspase-3 activation, luminescence, 0% = DMSO only, 100% = tamoxifen; series mostly up to 92.2 µM;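 note: cells exposed to compound for 16 hours before reading; 0% = DMSO alone and 100% = caspase signal from 100 µM tamoxifen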
In short: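 Cells plated 5 hr at 37 °C, compound added, incubated 16 hr at 37 °C. Caspase-Glo 3/7 reagent followed, 20 min at room temperature, then luminescence read. Activation scored as signal increase; AC50 from Hill fit.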

[6] = Cellular Toxicity (caspase-3) MRC-5 (AID 659); conditions: MRC-5 cells, luminescence, normalized: DMSO 0%, 10 µM staurosporine 100%; series mostly up to 91.7 µM
In short: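 MRC-5 human normal lung fibroblasts, 1500 cells/well, treated 16 h at 37 °C in complete medium. Caspase 3/7 measured by Caspase-Glo luminescence after 1 h at room temperature. Normalized to DMSO and 10 uM staurosporine; AC50 from Hill fit.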

[7] = Cellular Toxicity (caspase-3) SK-N-SH (AID 661); conditions: SK-N-SH caspase-3 activation, qHTS, DMSO as zero, staurosporine as full; series mostly up to 91.7 µM
In short: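 Human neuroblastoma SK-N-SH, 1500 cells/well, 5 hr pre-incubation, then compound 16 hr, 37 °C. Caspase-Glo 3/7 reagent, 1 hr RT, luminescence. Norm. to DMSO/10 uM staurosporine; Hill-fit AC50.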

[8] = MultiTox-Fluor Cytotoxicity Assay - LYMP1-001 - Live Cells (AID 947); conditions: LYMP1-001 lymphoblastoid cells, live-cell protease fluorescence viability; series mostly up to 92.2 µM; note: potency is the fitted concentration of half-maximal effect;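 for activity change, negative = cytotoxicity: 0% = DMSO only and full inhibition = tetraoctylammonium bromide control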
[9] = Cell Viability - LYMP2-013 (AID 970); conditions: LYMP2-013 lymphoblastoid cells viability; series mostly up to 92.2 µM; note: nearly all actives have a fitted effect of over 55% in size; note: potency is the fitted concentration of half-maximal effect
In short: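 qHTS; 2500 lymphoblastoid cells/well; 5 hr 37 C settle; cpd 24 hr 37 C; CellTiter-Glo, 30 min RT; luminescence. AC50 = Hill fit.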

[10] = Cell Viability - LYMP2-015 (AID 971); conditions: LYMP2-015 lymphoblastoid cell viability; series mostly up to 92.2 µM; note: nearly all actives have a fitted effect of over 55% in size; note: potency is the fitted concentration of half-maximal effect
In short: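 Luminescent ATP read-out (CellTiter-Glo) served as the viability measure after lymphoblastoid cells were exposed to compounds for 24 hours at 37 C. Concentration-response data were fitted with the Hill equation to give AC50.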

[11] = Cell Viability - LYMP2-021 (AID 974); conditions: LYMP2-021 lymphoblastoid cells viability; series mostly up to 92.2 µM;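 note: compound exposure lasts 24 hours at 37 °C; nearly all actives have a fitted effect of over 55% in size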; note: potency is the fitted concentration of half-maximal effect; for activity change, negative = cytotoxicity: % is set by controls: 0 for no effect and ±100 for the full control effect
In short: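 Plate 2500 lymphoblastoid cells per well and incubate 5 hr at 37 C. Add compounds over a concentration range and incubate 24 hr at 37 C. Add CellTiter-Glo, wait 30 min at room temperature, read luminescence.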

[12] = Cell Viability - LYMP2-025 (AID 976); conditions: LYMP2-025 lymphoblastoid cell viability; series mostly up to 92.2 µM; note: potency is the fitted concentration of half-maximal effect;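 for activity change, negative = cytotoxicity: plate controls were DMSO only for no effect and tetraoctylammonium bromide control for full effect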
In short: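 Seed 2500 LYMP2-025 cells/well; 5 hr at 37 C; add compound; 24 hr at 37 C; add CellTiter-Glo; 30 min RT; read luminescence. AC50 from Hill-modelled concentration-response.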

[13] = Cell Viability - LYMP2-007 (AID 979); conditions: LYMP2-007 lymphoblastoid cell viability; series mostly up to 92.2 µM;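 note: cells exposed to compound for 24 h before reading; nearly all actives have a fitted effect of over 60% in size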; note: potency is the fitted concentration of half-maximal effect;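 for activity change, negative = cytotoxicity: 0% = DMSO only and the negative end = 92 µM tetraoctylammonium bromide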
In short: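 Luminescent ATP signal (CellTiter-Glo) serves as the viability read-out after 24 hr compound treatment of lymphoblastoid cells in complete medium at 37 C. Concentration-response data were fitted to the Hill equation to give AC50 values.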

[14] = Cell Viability - LYMP2-012 (AID 982); conditions: LYMP2-012 lymphoblastoid cell viability qHTS; series mostly up to 92.2 µM;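 note: cellular ATP by luciferase luminescence where a drop means cytotoxicity; cells exposed to compound for one day before reading; nearly all actives have a fitted effect of over 55% in size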; note: potency is the fitted concentration of half-maximal effect;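 for activity change, negative = cytotoxicity: 0% = DMSO only and full loss = 92 µM tetraoctylammonium bromide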
[15] = Cell Viability - LYMP2-020 (AID 986); conditions: series mostly up to 92.2 µM; note: nearly all actives have a fitted effect of over 55% in size; note: potency is the fitted concentration of half-maximal effect
In short: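 Luminescent ATP signal (CellTiter-Glo, 30 min at room temperature) is the read-out after 24 h compound treatment of lymphoblastoid cells at 37 C. AC50 values come from Hill-equation fits across concentrations.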

[16] = biological target: Voltage-gated inwardly rectifying potassium channel KCNH2 (Homo sapiens) (UniProt Q12809); test: qHTS Assay for Small Molecule Inhibitors of the Human hERG Channel Activity (AID 588834); conditions: U2OS BacMam hERG, FluxOR thallium flux fluorescence; series mostly up to 92.2 µM;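 note: lower thallium flux fluorescence means stronger hERG block; nearly all actives have a fitted effect of over 50% in size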; note: potency is the fitted concentration of half-maximal effect
In short: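 U2OS cells BacMam-transduced with hERG, 2000 cells/well, compound ~10 min at 37 °C before stimulation buffer. FluxOR thallium flux fluorescence read kinetically on FDSS; decrease indicates block; AC50 from Hill fits.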

[17] = biological target: Tumor necrosis factor (Homo sapiens) (UniProt P01375); test: qHTS assay to identify small molecules that stimulate Tumor Necrosis Factor-alpha (TNF-alpha) secretion (AID 651757; active = well fitted curve in the direction sought with a large enough effect in the signal ratio; the % refers to the signal ratio; note: 0% is about no effect); conditions: Human cells, HTRF 665/615 ratio; series mostly up to 92.2 µM
In short: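 Read-out is HTRF, a TR-FRET sandwich of cryptate- and XL665-labeled anti-TNF-alpha antibodies detecting cytokine secreted by THP-1 cells. Cells had been incubated with test compounds at 37 C for 17 hrs beforehand.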

[18] = qHTS assay for small molecule agonists of the antioxidant response element (ARE) signaling pathway measured by Nrf2-dependant transcriptional activity (AID 720636; active = well fitted curve in the direction sought with a large enough effect in the repeat runs; an effect the other way counts as inactive or inconclusive;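 note: HepG2 cells with an ARE-driven luciferase reporter; % of control where 0% means no effect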); conditions: ARE-luc HepG2, Nrf2 luciferase reporter, 16 h; series mostly up to 92.4 µM
In short: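 Attachment 6 hr at 37 C, then compound versus DMSO vehicle for 16 hr in ARE-luc HepG2 cells (1% dialyzed FBS); luminescence recorded 30 min after ONE-Glo addition at room temperature.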

[19] = qHTS assay for cell viability of the p53RE-bla HCT-116 cell line (AID 743292); conditions: p53RE-bla HCT-116 viability, ATP luminescence, 16 h; series mostly up to 95 µM; note: nearly all actives have a fitted effect of over 55% in size; note: potency is the fitted concentration of half-maximal effect; for activity change, negative = cytotoxicity: % is set by controls: 0 for no effect and ±100 for the full control effect
In short: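 Compound-exposed HCT-116 (p53RE-bla) cells, 4,000 per well, were kept 16 h at 37 C following a 5 h preincubation. Cell number was estimated from total ATP by CellTiter-Glo luminescence read after 30 min at room temperature.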

Sequence of Tumor necrosis factor (Homo sapiens) (P01375 whole entry, looked up): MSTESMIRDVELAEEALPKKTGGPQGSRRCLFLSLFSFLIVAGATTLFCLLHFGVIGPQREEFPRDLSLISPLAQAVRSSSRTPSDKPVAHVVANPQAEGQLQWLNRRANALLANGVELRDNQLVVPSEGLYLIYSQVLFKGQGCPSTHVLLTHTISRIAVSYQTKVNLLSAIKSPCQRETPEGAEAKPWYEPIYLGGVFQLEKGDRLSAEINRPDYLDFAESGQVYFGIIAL
Sequence of Voltage-gated inwardly rectifying potassium channel KCNH2 (Homo sapiens) (Q12809 whole entry, looked up): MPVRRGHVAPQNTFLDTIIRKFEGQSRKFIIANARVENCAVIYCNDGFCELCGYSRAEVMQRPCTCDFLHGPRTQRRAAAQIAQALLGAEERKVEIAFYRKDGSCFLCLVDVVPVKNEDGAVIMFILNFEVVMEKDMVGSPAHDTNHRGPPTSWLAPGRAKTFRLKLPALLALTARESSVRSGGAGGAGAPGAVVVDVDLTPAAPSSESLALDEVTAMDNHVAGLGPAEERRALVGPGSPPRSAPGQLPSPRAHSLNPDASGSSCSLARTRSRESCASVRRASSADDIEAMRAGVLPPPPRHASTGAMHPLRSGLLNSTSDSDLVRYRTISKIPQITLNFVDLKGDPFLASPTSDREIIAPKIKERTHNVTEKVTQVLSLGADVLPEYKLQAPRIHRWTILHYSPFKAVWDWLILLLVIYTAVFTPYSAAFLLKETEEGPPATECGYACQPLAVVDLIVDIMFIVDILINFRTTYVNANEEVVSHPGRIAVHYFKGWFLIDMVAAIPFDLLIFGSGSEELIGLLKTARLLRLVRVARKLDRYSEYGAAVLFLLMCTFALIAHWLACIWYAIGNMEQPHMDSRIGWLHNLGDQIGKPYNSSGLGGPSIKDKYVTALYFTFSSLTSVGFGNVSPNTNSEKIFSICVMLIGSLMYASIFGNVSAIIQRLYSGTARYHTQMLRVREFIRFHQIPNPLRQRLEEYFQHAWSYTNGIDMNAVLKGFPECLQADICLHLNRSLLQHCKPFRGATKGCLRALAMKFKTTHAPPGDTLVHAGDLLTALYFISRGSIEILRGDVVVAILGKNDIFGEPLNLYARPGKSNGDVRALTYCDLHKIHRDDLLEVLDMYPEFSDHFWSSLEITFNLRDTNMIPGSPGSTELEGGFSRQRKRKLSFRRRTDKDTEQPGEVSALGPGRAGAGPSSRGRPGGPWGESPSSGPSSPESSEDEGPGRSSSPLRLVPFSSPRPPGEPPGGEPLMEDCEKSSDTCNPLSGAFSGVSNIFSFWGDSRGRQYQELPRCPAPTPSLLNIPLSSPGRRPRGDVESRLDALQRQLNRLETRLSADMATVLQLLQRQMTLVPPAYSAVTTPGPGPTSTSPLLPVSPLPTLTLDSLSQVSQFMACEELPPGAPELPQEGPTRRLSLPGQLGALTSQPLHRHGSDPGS

O=C(O)C1C(C(=O)O)C2(Cl)C(Cl)=C(Cl)C1(Cl)C2(Cl)Cl (configuration not stated)
inactive: Potency [1] > 92 µM | Potency [2] > 92 µM | activity change, negative = cytotoxicity [3] 14.3% | Potency [4] | outcome [5] | outcome [6] | outcome [7] | Potency [8] | Potency [9] | Potency [10] | Potency [11] | Potency [12] | Potency [13] | Potency [14] | Potency [15] | Potency [16] | Potency [17] | Potency [18] | Potency [19]

Cc1ccc(O)cc1C
inactive: Potency [1] > 92 µM | Potency [2] > 92 µM | Potency [18]

CCCCCCCCn1sccc1=O
inactive: outcome [5] | outcome [6] | outcome [7] | Potency [17] | Potency [19]
active: Potency [1] 35.3 µM | activity change, negative = cytotoxicity [3] -113% | Potency [4] 12.6 µM | Potency [8] 31.6 µM | Potency [9] 15.8 µM | Potency [10] 3.16 µM | Potency [11] 3.98 µM | Potency [12] 6.31 µM | Potency [13] 2.51 µM | Potency [14] 3.98 µM | Potency [15] 3.98 µM

C[C@@H]1CC[C@@]2(OC1)O[C@H]1[C@@H](O)[C@H]3[C@@H]4CC[C@H]5C[C@@H](O[C@@H]6O[C@H](CO)[C@H](O[C@@H]7O[C@H](CO)[C@@H](O)[C@H](O[C@@H]8OC[C@@H](O)[C@H](O)[C@H]8O)[C@H]7O[C@@H]7O[C@H](CO)[C@@H](O)[C@H](O[C@@H]8O[C@H](CO)[C@@H](O)[C@H](O)[C@H]8O)[C@H]7O)[C@H](O)[C@H]6O)[C@H](O)C[C@]5(C)[C@H]4CC[C@]3(C)[C@H]1[C@@H]2C
active: Potency [1] 27.5 µM | Potency [2] 11.9 µM | Potency [3] 31.6 µM | Potency [4] 31.6 µM | Potency [8] 12.6 µM | Potency [9] 20 µM | Potency [10] 15.8 µM | Potency [11] 15.8 µM | Potency [12] 25.1 µM | Potency [13] 25.1 µM | Potency [14] 15.8 µM | Potency [15] 12.6 µM | Potency [16] 25.1 µM | Potency [19] 35.5 µM
inactive: outcome [5] | outcome [6] | outcome [7] | Potency [17] | Potency [18]
